High-throughput results (PubChem BioAssay)
miR122 inh – miR-122 suppressors via Renilla sensor increase, primary screen, cell-based, Huh7 psiCHECK-miR122, Renilla luciferase, single point; activation, % at 12.5 µM; 48 h; 340,000 compounds, 0.14% hits;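 active = mean activation of 30% or more, with every replicate also reaching 30%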;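 note: 0% = median of neutral control wells and 100% = median of positive control wells; higher luciferase signal means stronger suppression of miR-122 activity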
Numbers without * were called inactive. This excerpt belongs to a sample that is enriched for hits.

SMILES	miR122 inh
COc1ccc(NC(=O)N(C)C[C@@H]2Oc3ncc(C#Cc4ccc(OC)c(OC)c4)cc3C(=O)N([C@H](C)CO)C[C@@H]2C)cc1	15.5
CO[C@H]1CN(C)C(=O)c2cc(NC(=O)c3ccc(F)cc3)ccc2OC[C@H](C)N(C)C[C@@H]1C	-0.7
COc1cccc(-c2ccc3c(c2)O[C@H](CN(C)C(=O)C2CCCCC2)[C@H](C)CN([C@@H](C)CO)S3(=O)=O)c1	-14.7
COCC(=O)N(C)C[C@@H]1Oc2cc(-c3ccccc3)ccc2S(=O)(=O)N([C@H](C)CO)C[C@@H]1C	6.0
C[C@H](CO)N1C[C@H](C)[C@H](CN(C)C(=O)C2CCCCC2)Oc2ncc(-c3cccc(C#N)c3)cc2C1=O	-1.6
C[C@@H]1CN([C@@H](C)CO)C(=O)c2cc(-c3cncnc3)cnc2O[C@@H]1CN(C)Cc1cncnc1	4.5
C[C@H](O)C#Cc1cnc2c(c1)C(=O)N([C@@H](C)CO)C[C@H](C)[C@@H](CN(C)Cc1cncnc1)O2	-5.9
COc1cccc(C#Cc2ccc3c(c2)O[C@H](CN(C)C(=O)CN2CCOCC2)[C@H](C)CN([C@H](C)CO)S3(=O)=O)c1	4.3
COc1ccc(C(=O)Nc2ccc3c(c2)OC[C@H](C)N(C)C[C@@H](C)[C@@H](OC)CN(C)C3=O)cc1	-0.3
COc1cccc(-c2cnc3c(c2)C(=O)N([C@@H](C)CO)C[C@@H](C)[C@H](CN(C)Cc2ccccc2)O3)c1	-7.5
CN1C(=O)c2cc(NC(=O)c3cccc(F)c3)ccc2OC[C@@H]2O[C@@H](CC(=O)NC3CCC3)CC[C@H]21	70.0*
C[C@@H]1CN([C@H](C)CO)S(=O)(=O)c2ccc(C#Cc3ccncc3)cc2O[C@@H]1CN(C)C(=O)C1CCCCC1	18.9
COc1ccccc1-c1ccc2c(c1)O[C@@H](CN(C)S(=O)(=O)c1ccc(C)cc1)[C@H](C)CN([C@H](C)CO)S2(=O)=O	0.4
CCC(=O)Nc1ccc2c(c1)OC[C@H](C)N(CCC(F)(F)F)C[C@@H](C)[C@@H](OC)CN(C)C2=O	0.7
C/C=C/c1cnc2c(c1)C(=O)N([C@@H](C)CO)C[C@@H](C)[C@@H](CN(C)C(=O)c1cccnc1)O2	0.8
CCCN1C[C@@H](C)[C@H](OC)CN(C)C(=O)c2ccc(NC(=O)COC)cc2OC[C@@H]1C	-8.9
CCCNC(=O)N(C)C[C@H]1Oc2cc(C#Cc3cccc(F)c3)ccc2S(=O)(=O)N([C@@H](C)CO)C[C@H]1C	2.7
Cc1cc(C)cc(N=c2c([N+](=O)[O-])nn(-c3ccc4c(c3)OCCO4)n2O)c1	42.4*
C[C@@H]1CN([C@@H](C)CO)S(=O)(=O)c2ccc(C#C[C@@H](C)O)cc2O[C@@H]1CN(C)Cc1cncnc1	9.3
C[C@@H]1CN([C@@H](C)CO)S(=O)(=O)c2ccc(C#Cc3ccncc3)cc2O[C@@H]1CN(C)C(=O)C1CCOCC1	32.8*
CCCC#Cc1ccc2c(c1)O[C@H](CN(C)C(=O)c1ccncc1)[C@H](C)CN([C@@H](C)CO)S2(=O)=O	31.5*
CC(C)C#Cc1ccc2c(c1)O[C@@H](CN(C)Cc1ccncc1)[C@H](C)CN([C@H](C)CO)S2(=O)=O	-3.2
C[C@H]1CN([C@@H](C)CO)S(=O)(=O)c2ccc(-c3cccnc3)cc2O[C@@H]1CN(C)Cc1ccccn1	-2.4
CCC(=O)N1C[C@@H](C)[C@H](OC)CN(C)C(=O)c2ccc(NS(C)(=O)=O)cc2OC[C@H]1C	-1.8
O=S(=O)(Nc1ccncc1)c1ccc(Cl)cc1	-119.3
SMILES	miR122 inh
COCC#Cc1cnc2c(c1)C(=O)N([C@@H](C)CO)C[C@H](C)[C@H](CN(C)C(=O)Cc1ccccc1)O2	-0.1
C[C@H]1CN([C@@H](C)CO)C(=O)c2cc(C#CCN(C)C)cnc2O[C@@H]1CN(C)C(=O)Cc1ccncc1	2.3
CCOC(=O)/C(C#N)=C1/C=CN(Cc2ccccc2)C=N1	33.4*
C[C@H](CO)N1C[C@H](C)[C@@H](CN(C)Cc2cncnc2)Oc2ncc(-c3cccc(F)c3)cc2C1=O	4.0
COc1cccc(/C=N/Nc2ccc([N+](=O)[O-])cn2)c1O	32.7*
CCCC#Cc1ccc2c(c1)O[C@@H](CN(C)S(C)(=O)=O)[C@@H](C)CN([C@@H](C)CO)S2(=O)=O	7.6
C[C@H]1CN([C@@H](C)CO)S(=O)(=O)c2ccc(C#Cc3ccncc3)cc2O[C@@H]1CN(C)S(=O)(=O)c1ccccc1	-105.5
C[C@@H]1CN([C@@H](C)CO)C(=O)c2cc(C#Cc3ccccc3)cnc2O[C@H]1CN(C)Cc1ccccn1	6.8
